# A selection: hits, their analogues and other compounds. The true share with any hit is near 1.5%.
# Nrf2 ARE act – qHTS of Nrf2 Activators | AREc32 ARE-luciferase reporter (MCF7-derived line), luminescence, 24 h | Potency, µM (titrated, usually from 46.1 µM), for inactives: at the highest dose activation, hits mostly activators | 410,000 compounds, 0.31% hits | AID 624171, 2012; further: potency means the concentration at half of the fitted maximal effect; % of control where 0% means no effect; nearly all actives have a fitted effect of over 65% in size
#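 ARE activation measured as luciferase luminescence (Steady-Glo, 30 min RT) in AREc32_Fluc cells after 24 hr compound exposure at 37 deg C, 5% CO2; cells seeded overnight at 1000/well in OPTI-MEM, 5% FBS.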
# 12-LOX inh – Primary qHTS assay for inhibitors of human arachidonate 12S-lipoxygenase (ALOX12): Round 2; purified 12hLO, xylenol orange hydroperoxide absorbance; Potency, µM (highest dose often 108 µM), inactives show at the top dose activity change, negative = inhibition, hits mostly inhibitors; 580,000 compounds, 1.1% hits; AID 1671190, 2021; further: potency means the concentration at half of the fitted maximal effect; on the % scale 0 is the no-effect control and ±100 the full control effect
#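 Hydroperoxide product was detected by ferrous iron/xylenol orange as the 573 to 405 nm absorbance ratio. Arachidonic acid at 40 uM (final) was turned over for 30 min at room temperature by 150 nM human 12hLO, pH 7.0 Hepes buffer, after 15 min compound preincubation.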
# IL2 activator – qHTS of IL-2 Activators. IL-2 activation reporter assay, cell-based qHTS; stimulated with anti-CD3/CD4/CD28 beads; in transgenic mouse T cells. activation, % (series mostly up to about 46 µM). 360,000 compounds, 0.065% hits; in the data active means activation above about 50%; inconclusive means mostly about 30% to 49%; further: 0% is about no effect
#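 Unstimulated transgenic mouse T cells preincubated 60 min with compound, then stimulated with anti-CD3/anti-CD4-coated beads plus anti-CD28 for 18 h at 37 degrees C. IL-2 response read as EGFP and DsRed fluorescence by plate cytometry.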
# Integrin act MD – qHTS for Activators of Integrin-Mediated Alleviation for Muscular Dystrophy. AID 624291, 2012. 350,000 compounds, 0.064% hits. alpha7betagal myoblasts, beta-gal FDG fluorescence, 48 h. Potency, µM (top dose mostly 38.3 µM), inactives show at the highest dose activation, most hits filed as activators;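 further: potency means the concentration at half of the fitted maximal effect; 100% = response of the positive control SU9516; nearly all actives have a fitted effect of over 60% in size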
#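 Alpha7betagal+/- myoblasts (passage 13) were plated 16-24 hr, then exposed to compounds (1:260 dilution of DMSO stock) for 48 hours at 37C. After MPER lysis, β-galactosidase reporter activity was read as FDG fluorescence (ex 480/em 540) after 30 minutes.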
# uPA surface inh – qHTS for Inhibitors of Cell Surface uPA Generation; cell surface uPA generation assay, qHTS; Potency, µM (titrated, usually from 38.3 µM), for the others: at the top dose activity change, negative = inhibition, usual class: inhibitors; 330,000 compounds, 0.31% hits; AID 540303, 2011; active means well fitted inhibition curve with a large enough effect; inconclusive means small, poorly fitted or top-dose-only effect; inactive means no such curve, though single readings can be large or run the other way; tested in mouse RAW 264.7 cells; further: potency means the concentration at half of the fitted maximal effect; on the % scale 0 is the no-effect control and ±100 the full control effect; nearly all actives have a fitted effect of over 55% in size
# An asterisk follows results filed as active; u = inconclusive; x = not tested or not shown; [ ] = remark or other dose. Unless noted, the call rests on the fitted dose curve; in most records, active means well fitted curve in the direction sought with a large enough effect; inconclusive means small, poorly fitted or top-dose-only effect, or another doubt; inactive means no such curve, though single readings can be large; an effect the other way counts as inactive or inconclusive.
SMILES,Nrf2 ARE act,12-LOX inh,IL2 activator,Integrin act MD,uPA surface inh
Cc1ccc(-c2cc(=O)c3ccccc3[nH]2)cc1,0%,-5%,1,-7%,11µM*
O=C(C1CCN(C(=O)N2CC3CC(C2)[C@H]2CCCC(=O)N2C3)CC1)N1CCOCC1 (some centres not stated),x,37%,x,x,x
Cc1nc([C@@H]2CN(C(=O)c3cscn3)C[C@H]2C(N)=O)n[nH]1,x,25%,x,x,x
CC(Oc1ccc(Cl)cc1)C(=O)NC(C)c1ccc2ccccc2c1 (configuration not stated),x,21%,x,x,x
Cc1ccc(CCNC(=O)c2ccc(Cn3ccn4nc5c(c4c3=O)CCCC5)cc2)cc1,x,11%,x,x,x
COc1ccc(C(=O)NC(=S)NCCc2ccccc2)cc1,1%,16µM*,0,-11%,3%
CCOC(=O)C1=C(C)NC(=O)CC1C(=O)Nc1cc(Cl)cc(Cl)c1 (configuration not stated),x,16µM*,x,x,x
CCCc1c(CC)c(=N)c2ccccc2n1C,-1%,5µM*,-3,-42%,-7%
COc1cc(-c2nc3ccccc3s2)ccc1O,6.3µM*,u,0,-17%,u
O=C(C1CC1)N1CCn2c(nn(-c3ccncc3)c2=O)C1,x,28%[176 µM],x,x,x
COc1ccc(Cl)cc1Nc1ccc2cc(S(=O)(=O)N3CCCCC3)ccc2n1,4%,50µM*,x,x,x
COc1ccc(C(=O)c2sc3nc(C)cc(-c4cccs4)c3c2N)cc1,u,-14%,0,-13%,21%
Cc1ccc(S(=O)(=O)C=CS(=O)(=O)c2ccc(C)cc2)cc1,u,8.9µM*,-2,-61%,x
CC1CCCCC1NC(=S)NC(=O)c1cccs1 (configuration not stated),10%,14µM*,-1,-36%,4%
COc1ccc(N/C=C2\CCOC2=O)cc1,2%,-16%,-1,9%,x
O=C(C1CC1)N1CCC2(CC1)NC(=O)N(c1cccc(Cl)c1)N2,x,1.4µM*,x,x,x
C=CCOC(=O)c1sc(NC(=O)c2ccco2)nc1C,5µM*,-14%,0,4%,-9%
COc1ccc(C)cc1NC(=O)CN1C(=O)NC2(CCCCC2)C1=O,x,3%,x,x,x
Cc1cccc(S(=O)(=O)C(C#N)c2nc3ccccc3nc2N2CCN(c3ccccc3)CC2)c1 (configuration not stated),x,-32%,x,x,x
CC1Cc2ccccc2N1C(=O)CSc1nc2cc(S(=O)(=O)N3CCCCC3)ccc2o1 (configuration not stated),x,1%,x,x,x
S=C(Nc1ccccc1Oc1ccccc1)Nc1cccc(Cl)c1Cl,0%,35µM*,1,3%,2%
O=C(Nc1ccc2ccccc2n1)c1ccccc1,11µM*,15%,-2,-15%,u
CNC(=O)c1nc(C)n(-c2ccc(Cl)cc2Cl)n1,-1%,-10%,-3,-1%,2%
O=C(Nc1cccc([N+](=O)[O-])c1)c1[nH]ncc1Cl,5µM*,u,2,13%,-3%
O=C(NCCNC(=O)c1cc2ccccc2[nH]1)C(=O)N1CCN(c2ccccc2)CC1,x,-1%,x,x,x
SMILES,Nrf2 ARE act,12-LOX inh,IL2 activator,Integrin act MD,uPA surface inh
Cc1cccnc1NC(=S)Nc1ccc(Br)cc1Cl,0%,11µM*,2,5%,-9%
CCCc1nc2oc3ccccc3c(=O)c2c(=O)n1-c1ccc(C)cc1,11µM*,5%,1,-1%,u
COc1ccccc1CC(=O)N1CCCc2ncc(C(=O)Nc3ccccn3)cc21,x,-3%[176 µM],x,x,x
COc1cccc(/C=N/NC(=O)NC23CC4CC(CC(C4)C2)C3)c1O,7%,x,-4,27%,-11%
CCC1(C(=O)NCc2ccc(F)cc2)CCCCC(=O)N1 (configuration not stated),x,35%,x,x,x
C/C(=N\NC(=S)NCCc1ccccc1)c1ccc(C#N)cc1,0%,0%,-1,-22%,x
CCC1CSC(=Nc2ccc(C)cc2)N1C(=O)CN1C(=O)NC2(CCCC2)C1=O (configuration not stated),-2%,-2%,-2,3%,8.9µM*

# Screening data deposited in PubChem BioAssay by National Center for Advancing Translational Sciences (NCATS).
